SRC1 TRFRET art = counter-screen for PPARgamma SRC-1 recruitment agonists: TR-FRET artefact; TR-FRET detection artefact counter-screen, emission ratio; hits give high values; TR-FRET ratio at 8 µM; 0.34% of 99,000 active; AID 1051; in the data active = TR-FRET ratio above about 2300
PPARg SRC-1 ag = PPARgamma-driven SRC-1 recruitment agonism. P37231. PPARgamma-SRC-1 coactivator recruitment biochemical assay. activation, % at 8 µM. 0.41% of 200,000 active; in the data active = activation above about 19%;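 also: 0% = DMSO and 100% = reference agonist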
Target sequence (P37231 whole entry, looked up): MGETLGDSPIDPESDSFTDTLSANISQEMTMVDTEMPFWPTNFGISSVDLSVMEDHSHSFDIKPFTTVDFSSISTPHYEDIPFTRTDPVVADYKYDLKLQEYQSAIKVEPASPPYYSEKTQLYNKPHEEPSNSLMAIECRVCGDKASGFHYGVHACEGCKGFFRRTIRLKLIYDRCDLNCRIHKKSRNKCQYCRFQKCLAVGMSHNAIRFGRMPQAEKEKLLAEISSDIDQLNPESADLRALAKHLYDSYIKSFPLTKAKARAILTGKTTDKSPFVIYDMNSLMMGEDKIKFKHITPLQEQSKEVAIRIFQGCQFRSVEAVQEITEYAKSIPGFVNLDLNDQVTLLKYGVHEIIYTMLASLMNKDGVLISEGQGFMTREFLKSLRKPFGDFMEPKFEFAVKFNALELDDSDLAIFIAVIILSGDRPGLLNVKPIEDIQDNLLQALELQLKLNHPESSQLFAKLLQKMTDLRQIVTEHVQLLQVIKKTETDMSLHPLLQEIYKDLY
TR-FRET SRC-2 ct = counter-screen for PPARgamma SRC-2 recruitment agonists: TR-FRET artefact. hits give high values. TR-FRET ratio at 8 µM. 0.4% of 200,000 active. AID 1049; in the data active = TR-FRET ratio above about 2000
SRC3 TRFRET art = flags TR-FRET format artefacts in PPARgamma SRC-3 recruitment agonist screen; AID 1048; TR-FRET artefact counter-screen, PPARgamma/SRC-3 format; hits give high values; 0.39% of 99,000 active; TR-FRET ratio at 8 µM; in the data active = TR-FRET ratio above about 2000
PPARg SRC-2 ag = agonists of SRC-2 recruitment by human PPARgamma; activation, % at 8 µM; P37231; PPARgamma LBD-SRC-2 recruitment, biochemical; 0.34% of 200,000 active;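 also: 0% = vehicle and 100% = reference agonist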
PPARg SRC3 recr = agonists of human PPARgamma SRC-3 coactivator recruitment | 0.26% of 200,000 active | biochemical PPARgamma/SRC-3 coactivator recruitment assay | P37231 | activation, % at 8 µM; in the data active = activation above about 23%;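 also: 0% = DMSO and 100% = reference agonist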
PPARg SRC2 ag = human PPARgamma SRC-2 recruitment agonism, confirmation. activation, % at 8 µM. AID 1297. 52% of 790 active. biochemical SRC-2 recruitment by PPARgamma. shares compounds with PPARg SRC3 recr;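 also: 0% = vehicle alone and 100% = reference agonist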
PPARg SRC1 conf = human PPARgamma SRC-1 recruitment agonism, confirmation; shares compounds with PPARg SRC3 recr; 43% of 790 active; AID 1300; PPARgamma–SRC-1 coactivator recruitment biochemical assay; activation, % at 8 µM; in the data active = activation above about 20%;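 also: 0% = vehicle wells and 100% = reference agonist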
PPARg SRC3 conf = confirmation of agonists of SRC-3 recruitment by human PPARgamma; shares compounds with PPARg SRC3 recr; biochemical PPARgamma-SRC-3 coactivator recruitment, agonist mode; activation, % at 8 µM; 29% of 790 active; AID 1301; in the data active = activation above about 24%;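 also: 0% = vehicle wells and 100% = reference agonist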
The depositor's hits bear a star; nt = no result shown. This is a sample that favours compounds with a hit; in the whole collection about 0.9% have one here. Rule as the data show it, unless noted: active = activation above about 22%; inactive = the rest.

SMILES	SRC1 TRFRET art	PPARg SRC-1 ag	TR-FRET SRC-2 ct	SRC3 TRFRET art	PPARg SRC-2 ag	PPARg SRC3 recr	PPARg SRC2 ag	PPARg SRC1 conf	PPARg SRC3 conf
O=S(=O)(c1ccccc1)N1CCN(c2nc(-c3cccs3)nc3ccccc23)CC1	1800	1.8	1678	1537	6.0	-0.2	nt	nt	nt
COc1cccc(CNC(=O)CSc2cc(=O)n(C)c3ccccc23)c1	2682*	42.2*	2371*	2024	23.1*	21.1	36.2*	25.0*	24.3*
CC(=O)NC1=NC(=O)/C(=C/c2cc(C)n(-c3cccc(C(=O)O)c3)c2C)S1	2073	-0.5	1638	1697	4.6	1.7	nt	nt	nt
O=C(NCc1ccccn1)c1cc(-c2ccccc2)nc2ccccc12	1648	-4.3	1426	1462	6.5	-3.4	nt	nt	nt
CSc1nc(Sc2ccccc2Cl)c2ccccc2n1	nt	26.0*	2566*	nt	53.6*	48.1*	34.2*	21.9*	24.4*
C#CCSc1ncc(-c2ccccc2)cn1	2074	21.1*	1733	1553	9.6	6.5	4.8	3.9	5.0
Cc1ccccc1-n1c(C)cc(/C=N/NC(=O)c2ccncc2)c1C	nt	-4.1	1379	nt	-6.2	-5.8	nt	nt	nt
Cc1noc(C)c1S(=O)(=O)N(CC(=O)Nc1ccc2c(c1)OCO2)c1ccc(C(C)C)cc1	nt	4.3	1718	nt	10.9	4.8	nt	nt	nt
CN(C)c1ccc(N=Cc2ccco2)cc1	nt	67.2*	2974*	nt	85.1*	74.2*	5.4	2.7	3.5
C(=N\C(/N=C/c1ccco1)c1ccco1)/c1ccco1	1958	0.8	1592	1658	15.0	-1.2	nt	nt	nt
Clc1cccc(-c2ccc(C=Nc3ccc(N4CCOCC4)cc3)o2)c1	2263	27.5*	2011*	1975	26.4*	14.0	34.6*	25.5*	20.9
O=C(COC(=O)c1cnccn1)c1ccc(Cl)cc1	1765	4.1	1439	1619	-1.4	-3.8	nt	nt	nt
O=c1c2cc(NC(=S)NCc3cccnc3)ccc2nc2n1CCCCC2	2082	8.1	1727	1783	3.4	1.4	nt	nt	nt
COC(=O)c1c(NC(=S)Nc2ccc(CC(=O)O)cc2)sc(C)c1C	2214	22.4*	1741	1747	11.3	10.2	50.3*	36.2*	31.1*
O=C(c1ccccc1O)N1N=C(c2ccccc2)CC1(O)C(F)(F)F (stereo not drawn)	1545	1.8	1596	1589	6.6	0.7	nt	nt	nt
CN1/C(=C\C=N\O)C(C)(C)c2ccccc21	1991	-3.0	1498	1499	1.1	-0.5	nt	nt	nt
N#C/C(=C\c1ccc(N2CCOCC2)c([N+](=O)[O-])c1)c1nc2ccccc2[nH]1	1558	-5.3	1476	1599	-0.6	0.2	nt	nt	nt
O=C(NN1CCN(Cc2ccccc2Cl)CC1)c1ccc(Br)cc1	1881	3.0	1665	1690	-2.2	-4.7	nt	nt	nt
COc1ccc(-c2c(=O)n(OCc3ccccc3[N+](=O)[O-])c3ccccc3[n+]2[O-])c(OC)c1	1903	-1.8	1551	1589	2.8	2.0	nt	nt	nt
O=C(CN1C(=O)/C(=C\c2cccc(Cl)c2)Oc2ccccc21)N1CCN(c2ccccn2)CC1	1725	3.9	1552	1478	3.0	-1.0	nt	nt	nt
CN(C)CCCN(C(=O)c1ccc2c(c1)CCCC2)c1nc2c(F)cccc2s1	1620	-0.3	1385	1570	1.5	-2.6	nt	nt	nt
Cc1cccc(S(=O)(=O)C(C#N)c2nc3ccccc3nc2N2CCCC2)c1 (stereo not drawn)	nt	19.0*	1588	nt	11.4	14.3	7.9	11.2	6.1
O=[N+]([O-])c1cc(-c2ccc(/C=N/c3nc4ccccn4c3-c3ccco3)o2)ccc1Cl	nt	15.9	1804	nt	15.6	27.0*	11.8	5.8	6.7
Fc1ccc(-c2nnsc2Sc2ccccn2)cc1	1838	11.4	3478*	6319*	145.1*	58.1*	34.5*	34.6*	15.8
CCOC(=O)C(NCc1ccc2c(c1)OCO2)(NC(=O)c1ccccc1)C(F)(F)F (stereo not drawn)	nt	6.5	1594	nt	0.6	-2.3	nt	nt	nt
O=C(CSc1ncnc2c1oc1ccccc12)c1cccs1	nt	51.7*	2091*	nt	30.2*	69.3*	38.1*	25.2*	22.7
